High-throughput results from PubChem.
Hits are enriched below; roughly 3.4% of the tested compounds scored in any of these assays.
HSF1 inh: HSF1 inhibition. activity change, negative = inhibition, % at 7.5 µM (by protocol). NIH3T3-HGL HSE-luciferase, MG132-induced, luminescence 8 h; active compounds read low. 300,000 tested, 0.77% active. AID 2098;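 active = more than half of replicate wells show activity change below -50%, luminescence cut by over half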;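 note: luciferase reports HSF-1 transcriptional activity via heat shock element; 0% = median of DMSO wells and -100% = zero luminescence signal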
GAA850 FXN act: activators of GAA850 frataxin (FXN) promoter; HEK293 lucGAA850 FXN promoter luciferase reporter, 24 h; percent of 10 µM SAHA response; activation, % at 6 µM; 360,000 tested, 0.56% active;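 active = activation above the average of all compounds screened plus 3 SD, cutoff fixed separately per campaign, cut at about 7.5% in these data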;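 note: 0% = DMSO wells and 100% = 10 µM SAHA wells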
AI-2 QS mod: modulators of Vibrio harveyi AI-2 quorum sensing system; Vibrio harveyi JMH597 AI-2 luminescence/OD600 ratio, 9 h; active compounds read low; strain lacks LuxN and CqsS sensors; 0 = neutral-control median; activity change, % at 7.5 µM; 300,000 tested, 0.4% active; in the data active = activity change below about -75%, passing the limit was not always enough;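 note: luminescence divided by OD600 gain over 9 h not by final OD600 alone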
HSP90 refold inh: inhibitors of HSP90 luciferase refolding in rabbit reticulocyte lysate; inhibition, % at 5.6 µM; 290,000 tested, 0.91% active; luciferase refolding luminescence, 3 h;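 active = inhibition above the screen-wide mean plus 3 SD, computed separately per campaign, cut at about 16% in these data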;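 note: 0% = DMSO wells and 100% = 60 µM geldanamycin wells; inhibitors lower the luminescence because luciferase stays unfolded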
SMARCA2 activ: increases SMARCA2 function in MMTV reporter cells; MG213 cells, MMTV-luciferase reporter, dexamethasone, overnight; activation, % at 9.1 µM; 370,000 tested, 1% active; AID 652017; in the data active = activation above about 7.8%;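 note: 0% = vehicle wells and 100% = reference activator wells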
PG9 Ab binder: small molecules binding HIV-1 gp120 antibody PG9 | TR-FRET gp120-PG9 antibody binding | inhibition, % at 6.7 µM | 360,000 tested, 0.43% active | AID 624416; in the data active = inhibition above about 8.5%
SMARCA2 act conf: SMARCA2 activation, confirmation screen. shares compounds with SMARCA2 activ. MG213 cells, MMTV-luciferase with dexamethasone, luminescence, overnight; MG213 cells expressing E1A, Rb sequestered; DMSO wells 0%, reference activator 100%. activation, % at 9.1 µM. 3,500 tested, 30% active. AID 652260;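 active = activation above its plate's cutoff, the mean activation of tested wells plus 3 SD, cut at about 7.9% in these data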
VP16 Luc act: activates GAL4-VP16 luciferase, flagging SMARCA2 activator hits | shares compounds with SMARCA2 activ | HEK293 GAL4-VP16 pG5luc reporter, luciferase luminescence; scaled: DMSO wells 0%, SAHA wells 100% | activation, % at 9.1 µM | 3,500 tested, 41% active | AID 686939;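 active = activation above the solvent-only control well mean plus 3 SD, averaged across control plates, cut at about 5.2% in these data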
The depositor's hits bear a star; · = no result given.

SMILES | HSF1 inh | GAA850 FXN act | AI-2 QS mod | HSP90 refold inh | SMARCA2 activ | PG9 Ab binder | SMARCA2 act conf | VP16 Luc act
O=C(Nc1nnc([C@@H]2C[C@H](O)[C@@H](CO)O2)s1)Nc1ccccc1F | · | 2 | · | · | -1 | -2 | · | ·
CCC/C(=N\NC(=O)C1CC1)c1ccccc1 | 1 | 2 | 16 | · | 8.1* | -1 | 0 | 0
CC(=O)Nc1c(C(=O)O)oc2ccccc12 | 1 | 0 | 4 | -3 | 8.1* | -1 | 0 | 0
COc1cccc(C(=O)Nc2ccc(F)c(F)c2F)c1 | 5 | 6 | 21 | 0 | 9.0* | 0 | 2 | 7.9*
COc1cccc(C2NC(=S)N(Cc3ccc(Br)cc3)C(C)=C2C(C)=O)c1 (configuration not stated) | · | · | · | · | -1 | -2 | · | ·
COc1cc(S(=O)(=O)N2CCOCC2)cc(C(=O)c2nccn2C)c1OC | -8 | -2 | 8 | -1 | 9.3* | -2 | -1 | 2
O=C(NC1CCCC1)C(c1ccncc1)N(Cc1ccccc1)C(=O)Cc1cccs1 (configuration not stated) | · | 3 | 20 | -1 | -3 | -2 | · | ·
COc1ccc(OC)c(-c2nnc3n2N=C(c2ccc(OC)c(OC)c2)CS3)c1 | · | 1 | · | · | 12* | -2 | 34* | 17*
COc1ccc(C2=Nn3c(nnc3-c3cccnc3)SC2)cc1 | -1 | 1 | 42 | 1 | 9.7* | -1 | 4 | 2
CC(=O)c1ccc(NCCCN2CCC(C(O)(c3ccccc3)c3ccccc3)CC2)cc1 | · | · | · | · | 9.6* | · | 1 | 1
O=C(COn1nnc2ccccc21)NCC1CCCCC1 | 20 | 4 | -9 | 3 | 8.8* | -2 | 6 | 4
COc1cccc(C(=O)NCCSc2ccc(F)cc2)c1 | 30 | 5 | -1 | -2 | 16* | -2 | 12* | 10.0*
C=CS(=O)(=O)c1c2cc(OC)ccc2nc2ccc(OC)cc12 | · | -1 | · | · | 15* | -11 | -9 | 13*
Nc1ccc(O)c2c(=O)cc(-c3ccccc3Cl)oc12 | 9 | 3 | 10 | -1 | 8.1* | -1 | 7 | 11*
COC(=O)[C@]12C[C@H](CC(=O)NCc3ccc(OC)c(OC)c3)C(=O)N(CCC3=CCCCC3)C1=C[C@H](C(C)C)O[C@@H]2C1CC1 | · | · | · | · | -4 | · | · | ·
COc1cc(C=Nn2c(-c3cc(-c4ccccc4)n[nH]3)n[nH]c2=S)ccc1OC(C)=O | · | · | · | · | 14* | · | 10* | 3
Cc1ccc(C(=O)Nc2nc3ccc(S(C)(=O)=O)cc3s2)o1 | 15 | 5 | 13 | 4 | 1 | 0 | · | ·
CC1C/C(=N/NC(=O)c2cccc(F)c2)c2ccc(O)cc2C1 (configuration not stated) | 16 | 3 | 9 | -3 | 9.2* | -3 | -3 | 0
COc1ccccc1OCC(=O)NCC1CCCCC1 | 7 | 0 | 14 | 3 | -1 | 0 | · | ·
COc1cccc(-c2ccc(CN3C(C(C)C)C(=O)N(Cc4cn(CCC5OCCO5)nn4)CCS3(=O)=O)cc2)c1OC (configuration not stated) | · | · | · | · | -3 | -2 | · | ·
COc1cc(Cl)nn(-c2ccccc2)c1=O | -5 | 0 | 12 | -4 | 11* | -2 | -1 | 2
Oc1ccc(C=Nc2ccc(N3CCOCC3)cc2)c(O)c1 | 1 | 2 | 4 | 5 | -3 | -3 | · | ·
O=C(Nc1ccc(CCC(=O)N2CCCC2)cc1)c1ncn[nH]1 | -4 | 1 | 7 | -4 | 8.2* | 0 | -5 | 2
C=C1C(=O)O[C@H]2C[C@]3(C)C([C@@H](OC(=O)/C(C)=C/C)[C@H]12)[C@](C)(O)CC[C@H]3O (some centres not stated) | 16 | 1 | 4 | 5 | 3 | -3 | · | ·
Cc1cc(Nc2cc(Cl)cc(Cl)c2)cc(=O)n1-c1cc(Cl)cc(Cl)c1 | · | · | · | · | 4 | 0 | · | ·
SMILES | HSF1 inh | GAA850 FXN act | AI-2 QS mod | HSP90 refold inh | SMARCA2 activ | PG9 Ab binder | SMARCA2 act conf | VP16 Luc act
Nc1nc(N)c2sc3nc4c(cc3c2n1)CCC4 | 2 | 5 | 18 | -1 | 8.1* | 2 | 11* | 5.1*
CCCN1CCCCC(NC(C)=O)C1=O (configuration not stated) | · | · | · | · | -1 | -2 | · | ·
COc1ccc(C(=O)Nc2ccc3c(c2)OCCO3)c(OC)c1 | · | 4 | · | · | 14* | 2 | 7 | 14*
CCCN(CCC)C(=O)C1CCCN(S(=O)(=O)c2ccc3c(c2)oc(=O)n3C)C1 (configuration not stated) | 2 | 1 | 12 | -6 | 10* | -2 | 2 | 0
COc1cccc2oc3ccc(C#Cc4ccccn4)cc3c(=O)c12 | 34 | 5 | 6 | 17* | 10* | 0 | 3 | 10*
O=C(Nc1ccc2c(c1)C(=O)c1ccccc1-2)c1ccccc1 | · | 5 | · | · | 2 | 0 | · | ·
O=C(c1cc(COc2ccc(F)cc2F)on1)N1C[C@H]2CC[C@H]1C2 | 9 | 5 | -59 | 0 | 7 | -2 | · | ·
CC(=O)Nc1c(C(=O)O)oc2ccc(Cl)cc12 | -9 | 0 | 3 | -1 | -3 | 2 | · | ·
CS(=O)(=O)c1ccc2nc(NC(=O)c3ccco3)sc2c1 | 16 | 1 | 38 | 4 | 9.9* | 0 | 11* | 12*
O=C(NCc1cccs1)c1ccc([N+](=O)[O-])cc1Cl | -70* | 1 | 22 | 4 | 13* | -2 | 2 | 2
CCS(=O)(=O)N1CCC(C(=O)NCc2ccco2)CC1 | -2 | 4 | 7 | -1 | -2 | 1 | · | ·
Cc1cc(=O)oc(C)c1C(=O)NNC(=O)C1(C)CC1Br (configuration not stated) | 2 | 0 | -7 | -5 | 8.9* | -3 | 3 | 0
Cc1oc(=O)c(NC(=O)c2cccc(Cl)c2)cc1C(=O)c1ccccc1 | 74 | 6 | 15 | -3 | 8.6* | 0 | 2 | 10*
CCNC(=O)OC[C@H]1O[C@H](C#Cc2ccc(C(C)(C)C)cc2)C=C[C@H]1OC(C)=O | · | · | · | · | -3 | -2 | · | ·
O=C1CCc2ccccc2O1 | · | 1 | · | · | 1 | -1 | · | ·
Cn1cc(Cc2ccc(C(=O)NCc3ccccc3)cn2)c2ccccc21 | · | 1 | · | · | -1 | -3 | · | ·
COc1ccc(NC(=O)Nc2nnc(Cc3ccccc3)s2)cc1 | -1 | -4 | -16 | 2 | -3 | -1 | · | ·
Cc1ccc2[nH]c3c(=O)n(N)c(C)nc3c2c1 | -2 | 0 | 26 | -4 | 4 | 1 | · | ·
Cc1cc(Cl)c2oc(C(=O)N3CCOCC3)c(C)c2c1 | · | 3 | · | · | 3 | 0 | · | ·
